Assay results published in PubChem BioAssay AID489028 (Sanford-Burnham Center for Chemical Genomics, 2010).
Hit rate of the full screen: of about 10,000 compounds, about 5,600 (56%) were called active. Cut-off read from the data, not from the text of the source: active = inhibition above about 40%; inactive = the rest. The set was probably picked from earlier hits. A selection follows.

What follows are molecules tested against Protein Mdm4 (Homo sapiens) + E3 ubiquitin-protein ligase Mdm2 (Homo sapiens) (UniProt O15151+Q00987) (assay: inhibition of human Mdm2/MdmX pairing – luminescence, single concentration, confirmation (AID 489028)). Details: Mdm2-MdmX binding, luminescent assay; at 8 µM; hits give high values.
Chain of Protein Mdm4 (Homo sapiens) + E3 ubiquitin-protein ligase Mdm2 (Homo sapiens) (O15151 whole entry, looked up): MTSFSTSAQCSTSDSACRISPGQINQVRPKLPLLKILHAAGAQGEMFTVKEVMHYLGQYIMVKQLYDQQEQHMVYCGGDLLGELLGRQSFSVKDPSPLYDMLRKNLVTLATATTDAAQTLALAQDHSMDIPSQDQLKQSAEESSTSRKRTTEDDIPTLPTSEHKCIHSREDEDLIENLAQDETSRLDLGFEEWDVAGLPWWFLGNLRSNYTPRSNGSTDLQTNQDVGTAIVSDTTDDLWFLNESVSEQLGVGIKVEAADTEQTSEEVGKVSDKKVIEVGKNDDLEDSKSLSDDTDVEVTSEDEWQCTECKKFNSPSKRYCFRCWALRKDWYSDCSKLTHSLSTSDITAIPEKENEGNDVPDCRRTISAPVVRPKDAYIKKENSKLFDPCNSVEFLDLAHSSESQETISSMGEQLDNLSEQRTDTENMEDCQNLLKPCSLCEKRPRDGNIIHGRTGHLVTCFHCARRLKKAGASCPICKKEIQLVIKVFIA
Chain of Protein Mdm4 (Homo sapiens) + E3 ubiquitin-protein ligase Mdm2 (Homo sapiens) (Q00987 whole entry, looked up): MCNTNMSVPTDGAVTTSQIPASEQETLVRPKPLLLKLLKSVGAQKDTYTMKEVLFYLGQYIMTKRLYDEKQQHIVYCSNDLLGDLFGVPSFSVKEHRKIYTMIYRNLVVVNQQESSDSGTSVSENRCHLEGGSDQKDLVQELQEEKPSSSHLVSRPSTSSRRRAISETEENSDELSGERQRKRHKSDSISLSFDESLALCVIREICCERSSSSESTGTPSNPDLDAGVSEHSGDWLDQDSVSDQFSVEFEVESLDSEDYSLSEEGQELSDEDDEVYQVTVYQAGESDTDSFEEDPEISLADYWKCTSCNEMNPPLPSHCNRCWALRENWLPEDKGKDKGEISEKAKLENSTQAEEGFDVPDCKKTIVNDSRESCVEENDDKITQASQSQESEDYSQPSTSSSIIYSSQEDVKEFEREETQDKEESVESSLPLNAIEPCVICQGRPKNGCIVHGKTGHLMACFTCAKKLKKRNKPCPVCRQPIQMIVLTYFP

inhibition, active:
CCNC(=O)c1c(O)c2cccc3c2n(c1=O)CC3 75.1%, COc1cc(NC(=O)c2cncc(-c3ccc(C#N)cc3)c2)cc(C(=O)Nc2cccc(C(F)(F)F)c2)c1 55.5%, Cn1nc(-c2ccccc2)c(CSc2cccc(Cl)c2)c1Cl 48.5%, O=C(CC(O)(C(F)(F)F)C(F)(F)F)Nc1ccc(Cl)c(Cl)c1 95.7%, O=[N+]([O-])c1ccccc1S(=O)(=O)Nc1cccc2cccnc12 64.5%, COc1ccc(CNc2nc(NCc3ccc(OC)cc3)c3ncn(C4CCCC4)c3n2)cc1 45.4%, O=[N+]([O-])c1c(NCCO)cc(Sc2nc3ccccc3s2)c2nonc12 96.7%, O=C1NC(Nc2nc3ccccc3s2)(C(F)(F)F)C(=O)N1C1CCCCC1 (stereo not drawn) 62.5%, Cc1ccc(-n2[nH]c(C)c(/C=N/NC(=O)c3cccc([N+](=O)[O-])c3)c2=O)cc1C 82.2%, C[C@@H]1C[C@@H]2O[C@H]2/C=C\C=C\C(=O)Cc2c(Cl)c(O)cc(O)c2C(=O)O1 54.2%, Cc1cccc(NC(=O)Nc2cccc(Oc3c(F)c(F)c(F)c(F)c3F)c2)c1 73%, NS(=O)(=O)c1ccc(N=Nc2c(O)[nH]c3ccc(Br)cc23)cc1 42.6%, CCn1cc(CN2CCC(C(=O)Nc3cccc(-c4cccc(Cl)c4)c3)CC2)c(C)n1 48%, CCCCCCCCCCOC(=O)Cn1c(COc2cccc(OC)c2)[n+](C)c2ccccc21 53%, O=C(/C=C/Sc1ncn[nH]1)c1ccc(Cl)cc1 80.4%, COc1cccc(NC(=O)[C@H](Cc2c[nH]c3ccccc23)NC(=O)[C@@H]2Cc3ccccc3CN2)c1 76%, COc1ccc(CNC(=O)C[C@H]2C[C@H](C(=O)N3CCOCC3)[C@@]3(CCC4CCCC4)c4[nH]c5ccc(Cl)cc5c4CCN3C2=O)cc1OC 49.1%, COc1ccc(-c2nn(C)c(=O)c3ccccc23)cc1NC(=O)COc1ccccc1 41.5%, C/C(=N\NC(=O)c1ccccc1F)c1ccccn1 41.9%, COc1ccc(/C=C2\SC(=S)N(CCC(=O)Nc3ccccn3)C2=O)cc1OC 54.1%, Oc1ccc(/C=N/Nc2nc(-c3ccccc3F)nc3ccccc23)c(O)c1 54.6%, COc1ccc(C2=Nn3c(nnc3-c3ccccc3OC)SC2)cc1OC1CCCC1 73.4%, Cc1noc(C)c1-c1ccc2ncnc(NC(C)c3ccco3)c2c1 (stereo not drawn) 46.5%, CCOC(=O)c1c(-c2ccc(C)cc2C)csc1NC(=O)CSc1nnnn1C 51%, CCN(CC)S(=O)(=O)c1ccc(NC(=O)c2cccnc2Cl)c(NC(=O)c2cccnc2Cl)c1 95.8%, Cc1cc(=O)oc2cc(OCC3CC(c4ccccc4Cl)=NO3)ccc12 (stereo not drawn) 47.2%, Cc1c(C(=O)N/N=C/c2ccccc2)[nH]c2c([N+](=O)[O-])cccc12 62.2%, Cc1cc2cc3c(cc2nc1SCC(=O)Nc1c(C)cccc1C)CCC3 43.1%, CCCCCCCCn1c2c(c(=N)c3c1CCC3)CCCC2 91.8%, O=C1/C(=C/c2ccc(F)cc2)SC(=S)N1CCCC(=O)N1CCCCC1CCO (stereo not drawn) 49.8%, CCc1nc(C)cn1S(=O)(=O)c1cc([N+](=O)[O-])ccc1Cl 50.9%, COc1ccc2cc1Oc1ccc(cc1)C[C@H]1c3cc(c(OC)cc3CCN1C)Oc1c(O)c(OC)cc3c1[C@H](C2)N(C)CC3 100%, N#Cc1cccc(NC(=O)COC(=O)c2ccccc2C(=O)c2ccc(Cl)c([N+](=O)[O-])c2)c1 98.9%, Cc1ccc(C2CC(=O)NC(SCC(=O)OCc3ccccc3)=C2C#N)o1 (stereo not drawn) 44.5%, Cc1cc(CNC(=O)c2cccc([N+](=O)[O-])c2)c2ccccc2n1 58.7%, CCOC(=O)c1c(-c2cccc(C)c2)csc1NC(=O)c1c(-c2ccccc2)noc1C 92.6%, N=c1c2c(-c3ccccc3)c(-c3ccccc3)n(Cc3ccccc3)c2ncn1CCCO 62.9%, Cc1cccc2sc(N(CCCN(C)C)C(=O)CCS(=O)(=O)c3ccccc3)nc12 52%, COc1cccc2sc(NNC(=O)c3nc4ccccc4s3)nc12 45.7%, COc1ccccc1C1C2=C(COC2=O)Nc2cc3c(cc21)OCO3 (stereo not drawn) 62.8%, CCOC(=O)CC1C(=O)NCCN1c1nc2c(C)cccn2c(=O)c1/C=C1\SC(=S)N(C(C)CC)C1=O (stereo not drawn) 61.7%, Cc1cccc(CS(=O)(=O)c2ncc(Cl)c(C(=O)Nc3ccc(F)cc3)n2)c1 75.5%, Cc1nc2ccccc2nc1N/N=C/c1ccc(O)cc1O 61.6%, O=C(CCNC(=O)c1ccc(Cl)cc1)NC1CCCc2ccccc21 (stereo not drawn) 57.9%, Cc1ccc2[nH]c(=O)c(CN(CCCN(C)C)C(=O)Nc3cccc(Cl)c3)cc2c1 44.1%, Cc1oc2c(c1C(=O)N1CCOCC1)C(=O)c1ccccc1C2=O 62.5%, CSc1nc(N(C)NC(=O)c2cccc(C)c2)c2ccccc2n1 57.7%, Cc1ccc(C)c(N2CCN(C(=O)CCCCCn3c(=S)[nH]c4ccc(N5CCOCC5)cc4c3=O)CC2)c1 43.1%, C[C@@H](NC(=O)OC(C)(C)C)c1nnc(S(=O)(=O)Cc2ccccc2)o1 54%, COc1cc(NC(=O)c2[nH]cnc2C(N)=O)cc(C(=O)Nc2cccc(C(F)(F)F)c2)c1 63.5%, Cc1cccc(Nc2ccccc2C(=O)NCc2ccco2)c1C 43.1%, c1ccc2c(c1)C(=NC1CCCCC1)NC2=NC1CCCCC1 53.5%, COc1cccc(/C=N/NC(=O)c2[nH]nc3c2CCc2ccccc2-3)c1O 83.7%, Cc1nnc(N/N=C/c2ccccn2)[nH]c1=O 86.6%, Cc1c(Cl)c([N+](=O)[O-])nn1Cc1ccc(C(=O)N/N=C\c2cc(Cl)ccc2O)o1 75%

inhibition, inactive:
COc1ccc(C2C(C#N)=C(N)Oc3cc(N)ccc32)cc1OC (stereo not drawn) 9.6%, Cc1cc(C(=O)CCl)c(C)n1CC1COc2ccccc2O1 (stereo not drawn) 15.6%, CCOC(=O)c1ccc(NC(=O)c2nc[nH]c2C(=O)N[C@@H](CCCCNC(=O)OC(C)(C)C)C(=O)OC(C)(C)C)cc1 19.6%, COc1ccc(C2CC(c3cccs3)=NN2c2nc(C)c(C(C)=O)s2)cc1OC (stereo not drawn) 25.1%, O=C(NNc1ccccc1Cl)C(O)(c1cccc(C(F)(F)F)c1)c1cccc(C(F)(F)F)c1 36.2%, O=C(Nc1ccc(-c2csc(Nc3cccc(C(F)(F)F)c3)n2)cc1)c1cccc(C(F)(F)F)c1 -10.4%, Cc1ccc(C(=O)Nc2sc(Cc3ccc4c(c3)OCO4)c(C)c2C(N)=O)cc1 40%, Nc1cccc(-c2cc(-c3ccccc3)nc(-c3cccc(N)c3)n2)c1 9.85%, OC(CNCC1CCCO1)Cn1c2ccc(Br)cc2c2cc(Br)ccc21 (stereo not drawn) 38%, Clc1ccc2c(c1)C1=C(C(c3ccncc3)O2)C(c2ccc(Br)cc2)n2ncnc2N1 (stereo not drawn) 25.8%, COc1cc([N+](=O)[O-])ccc1NC(=O)COC(=O)CCOc1ccc(C)cc1 21.9%, COc1ccccc1C(=O)NC(=S)NC12CC3CC(CC(C3)C1)C2 21.8%, O=C(Cc1csc(Nc2nc(=S)[nH]c3ccccc23)n1)NCCCN1CCN(c2cccc(Cl)c2)CC1 5%, O=C(Oc1c(-c2ccco2)oc2ccccc2c1=O)c1cccnc1 37.6%, CCN(CCCNC(=O)CSc1cc(=O)n(C)c2cc(Cl)ccc12)Cc1ccccc1 19.6%, CCn1c(O)c(N=NC(=O)c2cccc(S(=O)(=O)N3CCCCC3)c2)c2ccccc21 36.7%, CC(C)c1cc(C(=O)N/N=C/C(Br)=C/c2ccccc2)n[nH]1 35.2%, CCOc1ccc(C(C)=O)cc1COC(=O)c1cnc(Cl)c(Cl)c1 19%, O=C(Nc1nnc(-c2ccccc2F)s1)c1ccccc1F -82.2%, Cc1ccc(OCC(O)CN2CCN(CC(O)COc3ccc(C)cc3Cl)CC2)c(Cl)c1 (stereo not drawn) 35.6%, CC(C)(C)OC(=O)NNc1c2ccccc2nc2ccccc12 21.1%, O=C(CCn1c(=S)[nH]c2cc3c(cc2c1=O)OCO3)NCc1ccc(Cl)cc1 5.65%, O=C(NCc1ccccc1)C1=C[C@@H](C2CCCCC2)C[C@@H](OCc2ccc(CO)cc2)O1 32.2%, CCN1C(=O)c2cccc3c(S(=O)(=O)Nc4ccccc4O)ccc1c23 39%, O=C1CN(c2nc(-c3ccccc3)c3cc(Br)ccc3n2)c2ccccc2N1 16.2%, COc1cc(/C=C2\Oc3ccc(C#Cc4ccc(O)cc4)cc3C2=O)cc(OC)c1 33.2%, CCCCCCC(=O)N(O)C1CC(=O)N(c2ccccc2)C1=O (stereo not drawn) 27.3%, CCOc1ccc(C2c3[nH]c4ccccc4c3CCN2Cc2cccn2-c2ncccn2)cc1 (stereo not drawn) 32.3%, O=C(NC(=S)Nc1ccc2oc(=O)ccc2c1)c1ccc(-c2cccc(Cl)c2Cl)o1 34.5%, N#Cc1c(NC(=O)CSc2nc3ccccc3c(=O)n2Cc2ccco2)sc2c1CCCC2 36.7%, Cc1cccc([C@@H]2[C@@H]3C(=O)N(Cc4ccccc4)C(=O)[C@@H]3[C@]3(C)C(=O)N(c4ccc(Br)cc4)C(=O)N23)c1 24.9%, Cc1cccc(-c2oc3ccc(-c4ccc5c(c4)OCO5)cc3c2C#Cc2cncn2C)c1 30.1%, O=C(c1ccc(Cl)cc1)N1N=C(c2ccccn2)CC1(O)C(F)(F)F (stereo not drawn) 15.9%
